# NPC1 prom act: NPC1 promoter activation; Huh7 NPC1 promoter luciferase reporter, 24 h; Potency, µM (titrated, usually from 9.22 µM), for inactives: at the highest dose activation, actives largely listed as activators; 320,000 tested, 2.4% active; AID 485313; note: % of control where 0% means no effect; nearly all actives have a fitted effect of over 60% in size
#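 Stable NPC1-promoter luciferase Huh7 line; cpd (DMSO) 24 h, 37 °C, 5% CO2; Amplite luciferase reagent 10 min RT; luminescence readout. qHTS format.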
# ELG1 DNA repair: blocks ELG1-dependent DNA repair in HEK293T cells; Potency, µM (series often up to 46.1 µM), for inactives: top-dose activity change, negative = inhibition, actives largely listed as inhibitors; AID 504467; HEK293T ELG1-luciferase reporter, luminescence, 16 h; DNA damage induced by 5-fluorouridine; 330,000 tested, 2.3% active; note: % is set by controls: 0 for no effect and ±100 for the full control effect; nearly all actives have a fitted effect of over 55% in size
#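 5-Fluorouridine DNA damage + compound/DMSO, 2,000 cells/well, 16 h, 37 °C/5% CO2. ONE-Glo, 30 min RT, luminescence. Readout = decrease in reporter signal.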
# ELG1 genotoxic: induces genotoxicity in HEK293T cells with luciferase-tagged ELG1; HEK293T ELG1-luciferase reporter, luminescence, 16 h; Potency, µM (series often up to 46 µM), without a hit: at the highest dose activity change, positive = activation, hits mostly activators; 330,000 tested, 1.3% active; note: % of control where 0% means no effect; nearly all actives have a fitted effect of over 60% in size
#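 Genotoxic stress is detected as increased luminescence from luciferase-tagged ELG1 in HEK293T cells, measured with ONE-Glo after a 16 hr treatment at 37 °C.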
# FLuc modulator: counter-screen for miR-21 project: firefly luciferase inhibitors or activators | P08659 | purified FLuc, Km substrates, luminescence inhibition | Potency, µM (doses to about 57.5 µM), for inactives: at the top dose activity change, negative = inhibition, most hits filed as inhibitors | 360,000 tested, 6.9% active;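 note: plate controls were vehicle for no effect and reference inhibitor for full effect; nearly all actives have a fitted effect of over 55% in size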
# Target sequence (P08659 whole entry, looked up): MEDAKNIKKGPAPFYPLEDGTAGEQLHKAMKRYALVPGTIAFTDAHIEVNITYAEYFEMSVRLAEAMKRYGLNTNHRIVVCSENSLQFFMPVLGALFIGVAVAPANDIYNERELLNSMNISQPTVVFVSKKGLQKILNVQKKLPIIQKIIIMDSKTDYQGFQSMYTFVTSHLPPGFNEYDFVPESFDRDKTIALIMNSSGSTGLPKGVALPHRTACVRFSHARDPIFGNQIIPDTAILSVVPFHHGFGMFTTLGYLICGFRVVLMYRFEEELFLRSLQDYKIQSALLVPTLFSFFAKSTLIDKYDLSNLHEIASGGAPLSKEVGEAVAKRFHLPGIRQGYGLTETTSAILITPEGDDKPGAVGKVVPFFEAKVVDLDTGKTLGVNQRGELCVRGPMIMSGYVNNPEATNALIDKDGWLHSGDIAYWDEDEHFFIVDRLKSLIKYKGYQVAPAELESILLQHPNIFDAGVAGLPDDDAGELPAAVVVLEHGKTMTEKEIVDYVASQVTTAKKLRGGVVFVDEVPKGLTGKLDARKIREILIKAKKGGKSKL
#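 Purified P. pyralis luciferase (10nM final) with 10uM D-luciferin and 10uM ATP (Km levels) in 50mM Tris acetate pH 7.5, 10mM Mg acetate, 0.01% Tween-20, 0.05% BSA; qHTS 6-point titration, ~60 µM downward; luminescence read.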
# SMN2 splice up: SMN2 splice variant enhancement; HEK293 SMN2-luciferase splicing reporter, luminescence, 30-36 h; 210,000 tested, 2.8% active; Potency, µM (top dose mostly 46.1 µM), for inactives: at the top dose activity change, positive = activation, usual class: activators; note: % of control where 0% means no effect; nearly all actives have a fitted effect of over 55% in size
#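 HEK293 cells carry an SMN2 […]–luciferase reporter in which exon 7 inclusion puts luciferase in frame. Cells were plated 10-12 h before compound addition, then incubated 30-36 h at 37C. ONE-Glo luminescence was read; sodium butyrate at 4.5 mM final served as control.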
# Rab9 promoter act: activates the Rab9 promoter. Huh7 Rab9 promoter-luciferase reporter, luminescence, 24 h. Potency, µM (series often up to 9.22 µM), for the others: top-dose activation, negative = inhibition, actives largely listed as activators. 320,000 tested, 2.8% active. AID 485297; note: % of control where 0% means no effect; nearly all actives have a fitted effect of over 60% in size
#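 Stable Rab9-luc Huh7, 1500 cells/well, 2 h settle; cmpd in DMSO, 24 h, 37 °C/5% CO2; luciferase reagent 10 min RT; luminescence.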
# * marks the source's active call; other numbers are inactive results; ? = inconclusive; . = not tested or not shown; [ ] = remark or other dose. This is a sample that favours compounds with a hit; in the whole collection about 9.4% have one here. Calls come from the whole dose curve; as a rule, active = well fitted curve in the direction sought with a large enough effect; inconclusive = small, poorly fitted or top-dose-only effect, or another doubt; inactive = no such curve, though single readings can be large; an effect the other way counts as inactive or inconclusive. Potency is the fitted concentration of half-maximal effect.
SMILES,NPC1 prom act,ELG1 DNA repair,ELG1 genotoxic,FLuc modulator,SMN2 splice up,Rab9 promoter act
O=C(CCc1ccccc1)Nc1ccc2ccccc2n1,3.2µM*,?,?,6.7µM*,13µM*,1.1µM*
CCOCCOC(=O)COc1ccc(N2C(=O)c3ccccc3C2=O)cc1,-7%,-3%,-7%,19µM*,2%,-6%
N=C1C(c2nc3ccccc3[nH]2)=C(O)CN1c1ccccc1,23%,?,21µM*,8.5µM*,19%,?
CC(C)Oc1ccc(C2CC(=O)N(c3ccc(C(=O)O)cc3)C2=O)cc1 (centres undefined),-2%,10%,0%,-7%,.,0%
CCN(C(=O)CSc1ncc2c(n1)-c1cc(Cl)ccc1N(Cc1ccccc1)S2(=O)=O)c1cccc(C)c1,.,.,.,-2%,.,.
COc1ccc(-c2cc(C)nc(SCc3cccc(C(=O)O)c3)n2)cc1,-1%,20%,6%,?,16%,-4%
COc1ccc2cc(/C(C)=N/NC(=S)Nc3cc(S(=O)(=O)N4CCOCC4)ccc3N3CCOCC3)ccc2c1,-1%,4.6µM*,6%,-16%,7%,-1%
CCOc1ccc(NC(=O)C2CCCN(S(=O)(=O)c3cccc4nonc34)C2)cc1 (centres undefined),.,.,.,-5%,-3%,.
CN(C)CCCNC(=O)c1ccc(/C=N/O)nc1,2.5µM*,?,?,11µM*,.,2.8µM*
COc1cccc(NC(=O)c2sc3nc(C)c(C(=O)Nc4ccc(C)cc4C)c(-c4ccco4)c3c2N)c1,.,.,.,-3%,7%,.
O=C(CC1CCCC1)Nc1ccc(Cl)c(S(=O)(=O)N2CCOCC2)c1,.,21µM*,-5%,.,.,.
Cc1ccccc1Nc1nnc(-c2ccc(C)c(S(=O)(=O)N3CCCCC3)c2)c2ccccc12,.,.,.,-6%,2%,.
O=C(COc1ccc(Cl)cc1Cl)Nc1cccnc1,18%,?,?,6.7µM*,-9%,-5%
O=C(SCc1cccc2ccccc12)c1ccc(Cl)cc1,.,.,.,.,-5%[9.22 µM],.
O=C(CSc1ncnc2ccccc12)c1ccc2c(c1)OCCO2,?,?,?,3.4µM*,.,2.8µM*
COc1ccc(/C=C/c2nc(C#N)c(N3CCC(C(N)=O)CC3)o2)cc1OC,.,.,.,-1%,?,.
C=CCn1c(COc2ccccc2)nnc1SCC(=O)Nc1ccc2c(c1)OCCO2,-6%,-9%,4%,-8%,-2%,3%
COc1ccc(-c2cn3nc(SCC(=O)Nc4cc(C)cc(C)c4)ccc3n2)cc1,.,.,.,3.8µM*,.,.
COCCn1c(SCC(=O)N2CC(C)OC(C)C2)nc2c([nH]c3ccccc32)c1=O (centres undefined),5%,-9%,-5%,1%,.,9%
CCCCn1c(N)c(N(CC(C)C)C(=O)c2ccc(-c3ccc(Cl)cc3)o2)c(=O)[nH]c1=O,-1%,15µM*,-8%,0%,.,-2%
Clc1ccccc1OCc1nc(-c2ccc(Br)o2)no1,30%,?,23µM*,15µM*,?,?
CCOc1ccc(NC(=S)NC(=O)c2ccco2)cc1,2µM*,?,16%,11µM*,.,1.4µM*
CCc1ccc(CNC(=O)C2CCN(C(=O)c3ccc(-n4ccc5ccccc54)s3)CC2)cc1,.,.,.,-12%,.,.
COc1cccc(NC(=O)CSc2nc3ccccc3c(=O)n2C)c1,-4%,9.2µM*,-7%,2%,.,-13%
On1c(-c2ccccc2)nc2ccccc21,-5%,21%,5%,?,.,-5%
SMILES,NPC1 prom act,ELG1 DNA repair,ELG1 genotoxic,FLuc modulator,SMN2 splice up,Rab9 promoter act
Clc1ccc(/C=N/Nc2ccccn2)cc1,?,?,?,6.7µM*,.,3.2µM*
CC(C)Cn1c(N)c(C(=O)CSc2ccccc2)c(=O)n(C)c1=O,9%,23µM*,-5%,-1%,-60%,-4%
COc1ccc(C(=O)c2sc(Nc3ccccc3F)nc2N)cc1,2.8µM*,?,?,11µM*,.,2.2µM*
CN(CC(=O)Nc1cccc(F)c1)C(=O)c1ccccc1Sc1ccccc1C#N,-2%,16µM*,-6%,8%,.,-28%
COc1cccc(/C=N/NC(=O)c2cnccn2)c1O,-23%,0%,15%,15µM*,.,-23%
N[C@@H](Cc1nn[nH]n1)C(=O)O,.,.,.,.,-11%[9.22 µM],.
CC(=O)Nc1nc2ccc(-c3nc4ccccc4o3)cc2s1,2.2µM*,?,?,3.4µM*,5µM*,4.5µM*
Cc1cc(C(=O)CN2CCC(C)CC2)c(C)n1-c1ccccc1F,-8%,?,?,1.9µM*,?,-8%
O=C(Nc1nc(-c2cccs2)cs1)c1ccc(S(=O)(=O)N2CCCCC2)cc1,-7%,?,3%,10%,-84%,-12%
Cc1ccc(C(=O)c2c(N)c(C(=O)Nc3ccccc3Cl)c3ccccn23)cc1,.,.,.,1%,15%,.
Cc1ccc(Nc2nc(CSc3nnc(-c4ccc(F)cc4)n3C)cs2)cc1,?,?,16%,1.3µM*,10µM*,?
CC(C)(C)c1ccc(OCC(=O)O)c(Cl)c1,.,.,.,.,-7%[9.22 µM],.
N#CC1=C(N)NC(SCc2ccc(Br)cc2)=C(C#N)C12CCCCC2,-4%,?,-9%,?,-33%,1%
Cc1csc2nc(CSc3nc4ccccc4o3)c(Br)n12,3.5µM*,?,2.9µM*,8.5µM*,?,2.5µM*
COc1ccc(N(C)C(=O)CCC(=O)Nc2ccc3nc(N4CCOCC4)cc(C)c3c2)c(OC)c1,-2%,?,-2%,?,.,16%
COc1ccc(-n2c(=O)c3ccc(C(=O)NCc4ccc(C)cc4)cc3n(Cc3cccc(Cl)c3)c2=O)cc1,.,.,.,-1%,1%,.
CCn1ccc(C(=O)Nc2ccc3c(c2)CCC3)n1,1µM*,?,?,3µM*,.,1µM*
COc1ccc(S(=O)(=O)NCCc2sc(-c3cccc(F)c3)nc2C)cc1,.,.,.,-1%,.,.
CCN1CCN(c2nc3c(S(=O)(=O)c4ccc(Br)cc4)nnn3c3ccsc23)CC1,.,.,.,4%,.,.
CC(=O)NN1C(=O)/C(=C/c2ccc(C(C)C)cc2)SC1=S,3%,?,2%,21µM*,-8%,-2%
Cc1nc(-c2ccc(Cl)cc2)sc1CCNC(=O)C(=O)Nc1ccc2c(c1)OCO2,.,.,.,-6%,.,.
Cc1cccc(-c2nc(C)c(CCNC(=O)C(=O)Nc3cccc(Cl)c3C)s2)c1,.,.,.,0%,.,.
CCC(Sc1nnc2c(n1)[nH]c1ccccc12)C(=O)Nc1nnc(C(C)C)s1 (centres undefined),.,.,.,?,-1%,.
O=C(c1cc(-c2ccncc2)nc2ccccc12)N1CCN(c2ccccn2)CC1,-23%,?,-10%,?,4%,-6%
O=C(Nc1nnc(N2CCCCCC2)s1)Nc1cc(F)ccc1F,.,.,.,-7%,.,.
